Compound activity deposited in PubChem by several laboratories.
In the library only some 3.2% were active in any assay of this set; here they are far more common.
CDK5 inh – CDK5/p35 (human) kinase inhibition; Q00535+Q15078; Recombinant CDK5/p35, ADP-Glo luminescence, 60 min; inhibition, % at 10 µM; 330,000 tested, 0.01% active;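 active = highest replicate inhibition of at least 50% and at least 75% of replicates reaching 50%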
esBAF inh – SWI/SNF esBAF complex inhibition | mouse ES cells, Bmi1-luciferase knock-in reporter, 24 h; 100% = twice the neutral-well signal | reporter increase, % at 12.5 µM | 350,000 tested, 2% active | AID 602393; in the data active = activation above about 40%;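 also: a rise in the Bmi1 reporter signal indicates esBAF inhibition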
DYRK1A inh – blocks rat Dyrk1A kinase activity | Q63470 | ADP-Glo luminescence, NFATc1 peptide | inhibition, % at 12.5 µM | 310,000 tested, 0.43% active | AID 504441; in the data active = inhibition above about 50%
SMARCA2 activ – SMARCA2 function activation, primary screen; MG213 cells, MMTV-luciferase reporter, dexamethasone, overnight; activation, % at 9.1 µM; 370,000 tested, 1% active; AID 652017; in the data active = activation above about 7.8%
Rtt109 HAT inh – inhibitors of Candida albicans Rtt109/Vps75 histone acetyltransferase; 330,000 tested, 0.16% active; AID 540336; Q5AAJ8; inhibition, % at 34.9 µM; purified Rtt109/Vps75, ThioGlo CoA-SH fluorescence, 4 h;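 active = inhibition of at least 50% in every replicate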
Target sequence (Q5AAJ8 whole entry, looked up): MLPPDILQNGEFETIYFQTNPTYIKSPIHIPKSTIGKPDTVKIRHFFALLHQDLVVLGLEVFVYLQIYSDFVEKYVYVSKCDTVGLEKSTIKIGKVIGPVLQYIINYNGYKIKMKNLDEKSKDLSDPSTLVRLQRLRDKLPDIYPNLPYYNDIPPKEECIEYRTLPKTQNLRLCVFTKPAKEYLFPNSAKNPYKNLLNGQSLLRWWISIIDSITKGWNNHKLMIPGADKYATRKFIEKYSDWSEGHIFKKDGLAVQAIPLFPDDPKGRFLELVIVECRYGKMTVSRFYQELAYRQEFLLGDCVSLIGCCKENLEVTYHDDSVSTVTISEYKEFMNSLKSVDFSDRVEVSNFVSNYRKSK
dFosB activator – activators of mouse delta FosB homodimer. P13346. activation, % at 25 µM. purified delta FosB, TAMRA-CDK5 oligo fluorescence polarization; percent of positive-control signal above neutral wells. 340,000 tested, 0.99% active;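 active = mean activation above about 17%, with every replicate also reaching it, limit read from the data, passing the limit was not always enough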
A number is an active result; 0 = inactive; - = no result shown.

SMILES	CDK5 inh	esBAF inh	DYRK1A inh	SMARCA2 activ	Rtt109 HAT inh	dFosB activator
C[C@H](CO)N1C[C@H](C)[C@@H](CN(C)Cc2ccccc2)Oc2ncc(Br)cc2C1=O	-	0	-	-	-	-
O=C(Nc1ccccc1OC(=O)c1ccc(Cl)cc1)c1ccc(Cl)cc1	0	65	0	0	0	0
Cc1ccc(OCC(=O)Nc2ccc(C)c(F)c2)c([N+](=O)[O-])n1	0	56	0	0	0	0
CCOC(=O)c1c(-c2ccccc2)nc2ccc(C)cn12	0	47	0	0	0	0
Cc1ccc(C(=O)CC(=O)c2ccc(C)cc2O)cc1	0	0	0	0	0	0
CN1CCN(C(=O)C[C@@H]2CC[C@H]3[C@H](COc4ccc(NC(=O)C5CC5)cc4C(=O)N3C)O2)CC1	-	0	-	-	-	-
CC1(C)CC(=O)c2cnc(N3CCN(c4ccccc4)CC3)nc2C1	0	0	0	0	0	0
Cc1noc(C)c1COC(=O)c1cc(C)n(-c2ccccc2)c1C	0	80	0	0	0	0
Cc1nn(-c2nc3ccccc3s2)c(N)c1-c1ccc(Cl)cc1	0	-	0	0	0	0
O=C(Cc1ccccc1)N1C[C@H]2[C@@H](c3ccccc31)[C@H](CO)N2C(=O)Nc1ccc(F)cc1	-	0	-	-	-	-
C[C@H](CO)N1C[C@H](C)[C@@H](CN(C)C(=O)Nc2cccc3ccccc23)Oc2ccc(NS(=O)(=O)c3cccs3)cc2CC1=O	-	0	-	-	-	-
O=c1cc(-c2cccc(F)c2)oc2ccccc12	0	51	-	0	0	0
Brc1cccc(-c2nc3ccc(Br)cn3c2Cc2ccsc2)c1	-	63	-	0	-	-
O=C(N[C@H]1CC[C@@H](CC(=O)N2CCCCC2)O[C@@H]1CO)c1ccc2c(c1)OCO2	-	0	-	-	-	-
O=C(Nc1ccc2c(c1)C(=O)OC2)c1ccc(Cl)cc1	0	0	0	0	0	0
COc1ccccc1NC(=O)Cn1nnc(-c2ccccc2NC(=O)c2ccco2)n1	0	0	0	0	0	0
C[C@@H]1CN([C@H](C)CO)C(=O)Cc2cc(NC(=O)Nc3ccc(F)cc3)ccc2O[C@@H]1CN(C)S(=O)(=O)c1ccc(F)cc1	-	0	-	-	-	-
Cc1[nH]n(-c2ccccc2)c(=O)c1C=NC1CCCCC1	0	0	0	0	59.0	0
O=C(Cn1cnc2ccccc2c1=O)Nc1ccc2c(c1)OCO2	0	57	0	0	0	0
C=C(NC(=O)C(=C)NC(=O)c1csc(C2=NC3c4csc(n4)C4NC(=O)c5csc(n5)C(C(C)(O)C(C)O)NC(=O)C5CSC(=N5)/C(=C/C)NC(=O)C(C(C)O)NC(=O)c5csc(n5)C3(CC2)NC(=O)C(C)NC(=O)C(=C)NC(=O)C(=C)NC(=O)C(C(C)C)NC2C=Cc3c(C(C)O)cc(nc3C2O)C(=O)OC4C)n1)C(N)=O (stereo unspecified)	0	-	0	8.6	0	17
C[C@@H]1CN([C@@H](C)CO)C(=O)c2cc(-c3ccc(F)cc3)cnc2O[C@H]1CN(C)C(=O)C1CCC1	-	0	-	-	-	-
COc1ccccc1CN1CC(C(=O)NCc2c(F)ccc(C)c2F)CCC1=O (stereo unspecified)	0	51	0	0	0	0
CCOc1ccccc1NC(=O)c1nnn(CC(=O)Nc2cc(C)cc(C)c2)c1N	-	0	-	0	0	25.5
Cc1ccc(CC#N)c(-c2c(CC#N)ccc(C)c2C)c1C	-	0	-	0	-	-
CC=Cc1ccc2n(c1=O)C[C@H]1[C@H](CO)[C@@H](C(=O)NCC)[C@@H]2N1CCC(F)(F)F (mixture of isomers)	-	0	-	-	-	-
SMILES	CDK5 inh	esBAF inh	DYRK1A inh	SMARCA2 activ	Rtt109 HAT inh	dFosB activator
O=C(Nc1ccc(F)c(F)c1)c1ccccc1	0	42	0	0	0	0
CCCNC(=O)Cn1sc2nc(C)cc(C)c2c1=O	0	-	0	0	113	0
COc1ccc(S(=O)(=O)N(C)C[C@@H]2Oc3ccc(NC(=O)Cc4ccccc4)cc3CC(=O)N([C@H](C)CO)C[C@H]2C)cc1	-	0	-	-	-	-
C[C@@H]1CN([C@H](C)CO)C(=O)c2cc(-c3cncnc3)cnc2O[C@H]1CN(C)C(=O)Cc1ccccn1	-	0	-	-	-	-
Cn1c(=O)c(=O)n(C)c2cc(S(=O)(=O)N3CCCC3C(=O)Nc3ccccc3F)ccc21 (stereo unspecified)	0	0	0	0	0	0
O=C(N/N=C/c1cn(-c2ccccc2)nc1-c1cccnc1)c1ccccc1	0	-	0	0	0	0
COc1ccc(C(=O)NNC(=O)c2ccccn2)cc1	55	-	0	0	0	0
